In all, about 5,500 compounds went through this assay and about 2,000 (36%) were called active. Inconclusive results (about 18%) are left out. Cut-off read from the data, not from the text of the source: active = normalized growth mostly below about 0.91 (no sharp cut-off); inconclusive = no clear call, values can overlap the other calls; inactive = mostly above about 0.92. Some of the results follow.
Assay: chemical genetic growth profiling, strain panel (AID 1159580);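 note: tested at 20 µM; growth read once vehicle control cultures reached saturation at 30 °C; 1 = growth at the plate median or of vehicle wells; lower values mean less growth of the strain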
Settings: growth OD

Measured: normalized growth

COc1cc(O)c2c(c1)C(=O)c1cc(C)cc(O)c1C2=O
inactive: S. cerevisiae deletion strains, locus YJR075W, strain HOC1, hits give low values 1 | S. cerevisiae deletion strains, locus YKL009W, strain mrt4, hits give low values 0.921 | S. cerevisiae deletion strains, locus YKL068W, hits give low values 1.01 | S. cerevisiae deletion strains, locus YKL085W, strain MDH1 (second series), hits give low values 0.98 | S. cerevisiae deletion strains, locus YKL085W, strain MDH1, hits give low values 0.98 | S. cerevisiae deletion strains, locus YKL160W, strain elf1, hits give low values 0.997 | S. cerevisiae deletion strains, locus YKL190W, strain CNB1, hits give low values 1.02 | S. cerevisiae deletion strains, locus YKR001C, strain vps1, hits give low values 1.02 | S. cerevisiae deletion strains, locus YKR026C, strain gcn3, hits give low values 0.997 | S. cerevisiae deletion strains, locus YKR091W, strain srl3, hits give low values 0.981 | S. cerevisiae deletion strains, locus YLL001W, strain dnm1, hits give low values 0.994 | S. cerevisiae deletion strains, locus YLL026W, hits give low values 0.995 | S. cerevisiae deletion strains, locus YLL041C, strain sdh2, hits give low values 0.988 | S. cerevisiae deletion strains, locus YLR027C, strain aat2, hits give low values 0.986 | S. cerevisiae deletion strains, locus YLR039C, strain RIC1, hits give low values 0.846 | S. cerevisiae deletion strains, locus YLR058C, strain SHM2, hits give low values 1 | S. cerevisiae deletion strains, locus YLR102C, strain apc9, hits give low values 0.997 | S. cerevisiae deletion strains, locus YLR113W, strain HOG1, hits give low values 0.979 | S. cerevisiae deletion strains, locus YLR221C, strain rsa3, hits give low values 0.995 | S. cerevisiae deletion strains, locus YLR258W, strain gsy2, hits give low values 0.978 | S. cerevisiae deletion strains, locus YLR262C, strain YPT6, hits give low values 0.884 | S. cerevisiae deletion strains, locus YLR268W, strain sec22, hits give low values 0.924 | S. cerevisiae deletion strains, locus YLR320W, strain mms22, hits give low values 0.962 | S. cerevisiae deletion strains, locus YLR330W, strain CHS5, hits give low values 1.01 | S. cerevisiae deletion strains, locus YLR342W, strain FKS1 (second series), hits give low values 1.02 | S. cerevisiae deletion strains, locus YLR342W, strain FKS1, hits give low values 0.994 | S. cerevisiae deletion strains, locus YLR357W, strain rsc2, hits give low values 0.945 | S. cerevisiae deletion strains, locus YLR370C, strain arc18, hits give low values 0.986 | S. cerevisiae deletion strains, locus YLR371W, strain rom2, hits give low values 1 | S. cerevisiae deletion strains, locus YLR384C, strain iki3, hits give low values 0.977 | S. cerevisiae deletion strains, locus YLR418C, strain cdc73, hits give low values 1 | S. cerevisiae deletion strains, locus YML016C, strain PPZ1, hits give low values 1.01 | S. cerevisiae deletion strains, locus YML120C, strain ndi1, hits give low values 1 | S. cerevisiae deletion strains, locus YML124C, strain tub3, hits give low values 1 | S. cerevisiae deletion strains, locus YMR058W, strain fet3, hits give low values 1.01 | S. cerevisiae deletion strains, locus YMR078C, strain ctf18, hits give low values 0.982 | S. cerevisiae deletion strains, locus YMR125W, strain sto1, hits give low values 0.995 | S. cerevisiae deletion strains, locus YMR129W, hits give low values 0.992 | S. cerevisiae deletion strains, locus YMR205C, strain PFK2, hits give low values 0.97 | S. cerevisiae deletion strains, locus YMR223W, strain ubp8, hits give low values 0.974 | S. cerevisiae deletion strains, locus YMR231W, strain pep5, hits give low values 0.979 | S. cerevisiae deletion strains, locus YMR263W, strain SAP30, hits give low values 1.01 | S. cerevisiae deletion strains, locus YMR307W, strain GAS1, hits give low values 0.931 | S. cerevisiae deletion strains, locus YNL067W, strain RPL9B, hits give low values 0.989 | S. cerevisiae deletion strains, locus YNL071W, strain lat1, hits give low values 0.998 | S. cerevisiae deletion strains, locus YNL128W, strain TEP1, hits give low values 1.02 | S. cerevisiae deletion strains, locus YNL153C, strain GIM3, hits give low values 1 | S. cerevisiae deletion strains, locus YNL183C, strain NPR1, hits give low values 0.99 | S. cerevisiae deletion strains, locus YNL209W, strain ssb2, hits give low values 0.985 | S. cerevisiae deletion strains, locus YNL233W, strain BNI4, hits give low values 0.986 | S. cerevisiae deletion strains, locus YNL248C, strain rpa49, hits give low values 0.987 | S. cerevisiae deletion strains, locus YNL271C, strain bni1, hits give low values 0.996 | S. cerevisiae deletion strains, locus YNL298W, strain CLA4, hits give low values 0.91 | S. cerevisiae deletion strains, locus YNL322C, strain KRE1 (second series), hits give low values 0.974 | S. cerevisiae deletion strains, locus YNL322C, strain KRE1, hits give low values 1.01 | S. cerevisiae deletion strains, locus YNR049C, strain mso1, hits give low values 0.987 | S. cerevisiae deletion strains, locus YNR052C, strain pop2, hits give low values 0.992 | S. cerevisiae deletion strains, locus YOL006C, strain TOP1, hits give low values 0.775 | S. cerevisiae deletion strains, locus YOL012C, strain htz1 1.44 | S. cerevisiae deletion strains, locus YOL147C, strain pex11, hits give low values 1.02 | S. cerevisiae deletion strains, locus YOR001W, strain rrp6, hits give low values 1.01 | S. cerevisiae deletion strains, locus YOR061W, strain CKA2, hits give low values 1 | S. cerevisiae deletion strains, locus YOR070C, strain gyp1, hits give low values 0.979 | S. cerevisiae deletion strains, locus YOR080W, strain dia2, hits give low values 0.978 | S. cerevisiae deletion strains, locus YOR083W, strain WHI5, hits give low values 0.984 | S. cerevisiae deletion strains, locus YOR106W, strain vam3, hits give low values 0.991 | S. cerevisiae deletion strains, locus YOR136W, strain idh2, hits give low values 0.997 | S. cerevisiae deletion strains, locus YOR144C, strain elg1, hits give low values 1 | S. cerevisiae deletion strains, locus YOR184W, strain ser1, hits give low values 0.971 | S. cerevisiae deletion strains, locus YOR231W, strain MKK1, hits give low values 1.02 | S. cerevisiae deletion strains, locus YOR265W, strain rbl2, hits give low values 0.983 | S. cerevisiae deletion strains, locus YOR270C, strain vph1, hits give low values 0.978 | S. cerevisiae deletion strains, locus YOR290C, strain snf2, hits give low values 0.93 | S. cerevisiae deletion strains, locus YOR316C, strain cot1, hits give low values 1 | S. cerevisiae deletion strains, locus YPL051W, strain arl3, hits give low values 0.939 | S. cerevisiae deletion strains, locus YPL055C, strain LGE1, hits give low values 0.999 | S. cerevisiae deletion strains, locus YPL078C, strain atp4, hits give low values 1 | S. cerevisiae deletion strains, locus YPL106C, strain sse1, hits give low values 0.973 | S. cerevisiae deletion strains, locus YPL240C, strain hsp82, hits give low values 0.98 | S. cerevisiae deletion strains, locus YPL256C, strain CLN2, hits give low values 1.03 | S. cerevisiae deletion strains, locus YPR119W, strain clb2, hits give low values 0.984 | S. cerevisiae deletion strains, locus YPR141C, strain kar3, hits give low values 1.01 | S. cerevisiae deletion strains, locus YPR163C, strain tif3, hits give low values 0.949 | S. cerevisiae deletion strains, locus YPR167C, strain met16, hits give low values 0.999 | S. cerevisiae deletion strains, strain wtn01, hits give low values 0.995 | S. cerevisiae strains, strain wild type, hits give low values 1.01
active: S. cerevisiae deletion strains, locus YLR262C, strain YPT6 (second series), hits give low values 0.845 | S. cerevisiae deletion strains, locus YML032C, strain rad52, hits give low values 0.812 | S. cerevisiae deletion strains, locus YNL250W, strain rad50, hits give low values 0.834 | S. cerevisiae deletion strains, locus YNL307C, strain MCK1, hits give low values 0.862 | S. cerevisiae deletion strains, locus YOR069W, strain VPS5, hits give low values 1.12 [resistant]

Source: PubChem BioAssay AID1159580 (chemical genetic matrix, 2015)
